This is a sample that favours compounds with a hit; in the whole collection about 5.6% have one here.
PfM18AAP inh = PfM18AAP enzyme inhibition | 290,000 compounds, 1.2% hits | inhibition, % at 7.35 µM | recombinant PfM18AAP, H-Glu-NHMec fluorogenic cleavage | AID 1822;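 active means inhibition above the campaign mean inhibition over all tested compounds plus 3 SD, cut at about 28% in these data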;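 further: 0% = plate median of test compound wells and 100% = 2 mM ZnCl2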
ALR inh = human ALR oxidase inhibition via reduced H2O2; P55789; purified ALR, DTT oxidation, H2O2 HRP-luminol luminescence; inhibition, % (no concentration beside the values); 290,000 compounds, 3.8% hits; AID 485317;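 active means mean replicate inhibition above about 79%, with every replicate also reaching it, limit read from the data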
Target sequence (P55789 whole entry, looked up): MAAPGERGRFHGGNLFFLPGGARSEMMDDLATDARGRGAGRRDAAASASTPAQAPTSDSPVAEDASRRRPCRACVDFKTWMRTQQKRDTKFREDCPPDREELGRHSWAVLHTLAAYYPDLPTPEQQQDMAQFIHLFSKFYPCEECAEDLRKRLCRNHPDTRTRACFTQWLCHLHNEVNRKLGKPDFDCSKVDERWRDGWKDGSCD
PfGluPho inh = PfG6PD (Plasmodium falciparum) enzyme inhibition; PfGluPho enzyme, NADPH resazurin-diaphorase fluorescence; inhibition, % at 20 µM; 350,000 compounds, 0.78% hits; AID 504690;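 active means inhibition reaching at least a set limit at 20 µM in the primary screen, cut at about 59% in these data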;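 further: 0% = DMSO wells with substrate and 100% = DMSO wells lacking glucose-6-phosphate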
PHOSPHO1 inh = inhibitors of human PHOSPHO1 phosphatase | inhibition, % at 13.3 µM | AID 1565 | Q8TCT1 | recombinant PHOSPHO1, absorbance phosphatase assay | 290,000 compounds, 1.1% hits; in the data active means inhibition above about 60%
Target sequence (Q8TCT1 whole entry, looked up): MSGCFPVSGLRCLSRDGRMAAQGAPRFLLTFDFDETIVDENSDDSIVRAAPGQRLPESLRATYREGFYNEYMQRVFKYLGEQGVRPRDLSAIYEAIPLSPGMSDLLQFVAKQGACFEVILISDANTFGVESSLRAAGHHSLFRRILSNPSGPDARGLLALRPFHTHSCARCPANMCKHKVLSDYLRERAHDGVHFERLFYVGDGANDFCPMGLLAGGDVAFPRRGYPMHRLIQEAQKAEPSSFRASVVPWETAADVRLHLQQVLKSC
Cardio protect = myocardial damage modulation in H9c2 cells. H9c2 cardiomyocytes, H2O2 injury protection, ATPLite, 2 h. protection from H2O2 cell death, % at 20 µM. 360,000 compounds, 0.63% hits. AID 588492;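 active means compounds giving at least 50% protection of heart cells from peroxide-induced death in the single-dose screen, raw or plate-pattern-corrected value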;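 further: 0% = DMSO wells with peroxide and 100% = DMSO wells without peroxide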
* = called active by the depositor; . = no result shown.

SMILES	PfM18AAP inh	ALR inh	PfGluPho inh	PHOSPHO1 inh	Cardio protect
O=C(c1cnn(C(=O)c2ccccc2)c1)c1ccccc1O	31*	.	4	19	6
O=C(C[C@H]1C/C=C\CC[C@H](Cc2ccc(F)cc2)C(=O)O[C@@H](c2ccccc2)CNC1=O)N[C@@H](CO)Cc1ccccc1	.	0	4	.	42
O=C(Oc1c(Cl)cc(Cl)c2cccnc12)c1cccc([N+](=O)[O-])c1	2	-16	-22	-9	-6
Cc1cc(NC(=O)CCC(=O)N(c2ccc(F)cc2)C(C(=O)NC2CCCC2)c2cccnc2)no1 (stereo not given)	-1	-6	9	32	0
CC(C)c1cc(C(=O)N/N=C/c2ccco2)n[nH]1	-1	83*	2	-9	-4
C=CCn1c(N)c(C(=O)NCC2CCCO2)sc1=S (stereo not given)	1	99*	20	25	2
NC(=O)c1c(NC(=O)c2ccc(F)cc2Cl)sc2c1CCC2	0	93*	34	.	3
Cc1cccc(C(=O)Oc2ccccc2/C=N/Nc2ccc([N+](=O)[O-])cc2)c1	-9	-3	3	0	-10
CC(=O)Nc1ccc(C(=O)N/N=C/c2ccccc2OC(=O)c2ccc(Cl)cc2)cc1	1	-20	25	-4	56*
Cc1ccc(C(=O)N/C(=C\c2ccco2)C(=O)NCCN2CCOCC2)cc1	2	.	0	40	4
CC(C)c1ccc(CCNC(=O)CSC(=S)N2CCCC2)cc1	.	33	13	.	-6
c1ccc2c(c1)OCC(c1nnc3sc(-c4ccc5c(c4)OCO5)nn13)O2 (stereo not given)	-51	-12	-8	84*	-5
CCOC(=O)Cn1cncc1-c1ccc([N+](=O)[O-])cc1	1	97*	6	-10	0
CCN(CC)c1ccc(NC(=O)CCNS(=O)(=O)c2ccc3c(c2)CCC(=O)N3)c(C)c1	16	99*	45	34	-8
COc1ccc(/C=N/NC(=O)c2ccco2)cc1Cn1nc(C)cc1C	-6	77*	2	-5	1
CNC(=O)CSc1nc2[nH]ncc2c(=O)[nH]1	30*	4	-10	7	0
S=c1[nH]nc(CNc2ccc(Cl)cc2)n1Cc1ccccc1	9	99*	14	-22	0
CSc1ccc(NC(=O)C2(C)CCN2C(=O)c2cc(C)n(C)n2)cc1 (stereo not given)	.	.	.	.	-2
Nc1ccc2oc(=O)c(-c3ccccc3)cc2c1	2	98*	-1	18	-2
O=C(NC(c1ccc(Cl)cc1)c1cnccn1)C1CCN(CCCOc2ccccc2)CC1 (stereo not given)	.	.	.	.	0
O=c1c2ccccc2[nH]c2ccc(O)cc12	-22	87*	9	0	3
O=C(CNC(=O)c1ccncc1)N/N=C/c1cc(Br)ccc1OCc1ccccc1	-21	-3	47	24	9
CCOc1cc(/C=N/NC(=O)C(=O)NCC2CCCO2)ccc1OCC(=O)N1CCOCC1 (stereo not given)	-13	2	-3	10	4
C=CCn1c(-c2cc(-c3ccccc3)sc2N)n[nH]c1=S	28*	93*	28	-58	-6
O=c1c2ccccc2cnn1Cc1n[nH]c(=S)n1C1CC2CCC1C2 (stereo not given)	5	86*	40	-84	-7
SMILES	PfM18AAP inh	ALR inh	PfGluPho inh	PHOSPHO1 inh	Cardio protect
CCOc1cc(/C=C/c2cc(C(F)(F)F)[nH]c(=O)n2)ccc1O	15	99*	-28	28	2
N#CCC(=O)N/N=C/c1cccc(Oc2ccccc2)c1	30*	-3	33	38	-7
CCc1nc2c(OCc3ccc(C(F)(F)F)cc3)cccn2c1N(C)C(=O)c1ccc(C)cc1	.	.	.	.	0
Cc1cccnc1NC(=O)C(c1ccccc1)c1ccccc1	2	-11	6	36	-4
O=C(C(=O)N(Cc1ccccc1)Cc1ccccc1)c1c(-c2ccccc2)[nH]c2ccccc12	.	.	9	.	86*
CCN1CCN(C(=S)c2ccc(OCC(=O)Nc3ccc(OC)cc3)cc2)CC1	3	-6	-4	.	-13
C=CCn1c(-c2ccoc2C)n[nH]c1=S	3	4	2	81*	3
CCOC(=O)c1[nH]ncc1CN1CCC(Cc2cccc(OC)c2)(C(=O)OCC)CC1	1	0	10	20	-5
CC[C@]12c3[nH]c4ccccc4c3CCN1C(=O)C(CC(=O)NCCCOC)C[C@@H]2C(=O)N1CCN(C(=O)c2ccco2)CC1 (stereo not given in full)	.	.	2	.	-4
COc1ccccc1-c1n[nH]c(=S)n1Cc1ccccc1	17	86*	28	-37	7
C=CCn1c(N)c(C(=O)NCc2ccco2)sc1=S	11	98*	20	7	-3
COCCCNC(=O)c1ccc2c3c(onc13)-c1ccccc1C2=O	0	13	16	29	-18
CCC1(c2ccccc2)NC(=O)N(CC(=O)Nc2ccccc2C(=O)N2CCCCC2)C1=O (stereo not given)	.	-2	-16	.	6
COc1ccc(NC(=O)COc2ccccc2)c(OC)c1	-9	-4	-6	-21	-5
O=C(N/N=C/c1cc(Cl)cc([N+](=O)[O-])c1O)c1cccc(S(=O)(=O)N2CCOCC2)c1	.	.	-26	.	33
Cc1ccc(NC2=C(NCCO)C(=O)c3ccccc3C2=O)cc1	-3	100*	3	7	-14
CCc1cccc(NC(=O)CSC2=NS(=O)(=O)c3ccccc32)c1	0	99*	26	94*	12
Cc1ccc2nc(-c3ccco3)c(CC3CCCCC3)n2c1	.	.	.	.	1
CCOCc1nnc(NC(=O)c2cccc(OC)c2)s1	-2	-5	22	32	-3
N#C/C(=C(/O)CN1CCOCC1)c1nc(-c2ccccc2)cs1	-4	36	-23	9	0
Cc1cc(C(=O)CSc2nnc(N)s2)c(C)n1Cc1cccs1	1	11	-3	-11	-10
O=C(NNC(=O)c1cc(Br)ccc1Cl)c1csc(N2CCOCC2)n1	8	-2	-2	29	4
CCCN(CCC)CCNC(=O)CS(=O)Cc1nc(-c2ccc(C)cc2)oc1C (stereo not given)	2	98*	0	48	-4
COc1cc(C(=O)Nc2ccccc2C(=O)Nc2ccccn2)cc(OC)c1OC	-1	-2	9	1	60*
COc1ccc(Cl)cc1S(=O)(=O)Nc1ncn[nH]1	23	-9	-3	28	-7
CCOc1cc(/C=C2/N=C(C)C(C(=O)OC)=C2O)ccc1O	18	99*	27	47	0
CCOC(=O)c1c(S(=O)(=O)NCC2CCN(Cc3cccc(F)c3)CC2)c(C)n(C)c1C	4	2	15	65*	-1
COc1ccc2nc(C)cc(SCC(=O)NNC(=O)COc3ccccc3)c2c1	20	0	-5	-1	-2
O=C(Nc1cccc(C(=O)N2CCOCC2)c1)C1CC1	.	.	2	.	13
Cc1nc(NC(=O)/C=C/c2ccccc2)sc1C(=O)Nc1ccccc1Cl	-14	1	-10	32	1

Source: PubChem BioAssay (several laboratories)
